Bioassay records deposited in PubChem by National Center for Advancing Translational Sciences (NCATS).
Rows were chosen to be rich in hits. Some 1.2% of all compounds tested hit in one or more screens of this group.
GLA spleen mod: inhibits or activates alpha-galactosidase in human spleen homogenate | P06280 | human spleen homogenate, 4MU-alpha-Gal fluorescence, 40 min | Potency, µM (doses to about 80 µM), inactives show top-dose activity change, negative = inhibition, hits mostly inhibitors | hit rate 0.008% among 240,000 | AID 2107;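 further: potency means the concentration at half of the fitted maximal effect; 0% = enzyme with vehicle and -100% = no enzyme basal signal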
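Inhibition or activation of alpha-galactosidase in human spleen homogenate is scored by 4-MU fluorescence after 40 min at 37C, pH 5.0, with 1 mM substrate. AC50s come from concentration-response fitted to the Hill equation.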
GLA inh pH 4.5: blocks human alpha-galactosidase A at pH 4.5; P06280; purified enzyme, 4-MU-alpha-Gal fluorescence, pH 4.5; activity change, negative = inhibition, % at 105 µM; 230,000 tested, under 10 active; AID 1467;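 further: 0% = full activity with enzyme and -100% = basal without enzyme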
Target sequence (P06280 whole entry, looked up): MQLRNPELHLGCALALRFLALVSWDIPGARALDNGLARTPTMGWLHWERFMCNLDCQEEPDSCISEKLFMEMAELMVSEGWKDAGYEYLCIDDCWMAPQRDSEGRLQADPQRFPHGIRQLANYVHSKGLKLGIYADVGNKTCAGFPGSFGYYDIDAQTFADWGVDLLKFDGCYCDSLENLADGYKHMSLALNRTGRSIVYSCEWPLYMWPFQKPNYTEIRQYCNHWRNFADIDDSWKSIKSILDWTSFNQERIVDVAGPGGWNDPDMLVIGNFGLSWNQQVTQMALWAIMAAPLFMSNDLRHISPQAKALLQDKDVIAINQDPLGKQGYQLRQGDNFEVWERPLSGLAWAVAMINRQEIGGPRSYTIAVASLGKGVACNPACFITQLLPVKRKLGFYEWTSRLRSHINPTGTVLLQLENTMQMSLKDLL
HttQ103 aggreg: mutant huntingtin aggregation inhibition; PC12 HttQ103-GFP aggregates, Acumen cytometry, 40 h; Potency, µM (titrated, usually from 46.1 µM), for the others: at the highest dose activity change, negative = inhibition, hits mostly inhibitors; hit rate 1.1% among 220,000; further: potency means the concentration at half of the fitted maximal effect; on the % scale 0 is the no-effect control and ±100 the full control effect; nearly all actives have a fitted effect of over 60% in size
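PC12 cells with ecdysone-inducible HTT exon1 Q103-GFP, induced by 100 nM tebufenozide, given compounds in a concentration series. GFP aggregates (1–25 um, 6 SD above background) counted in lysates by laser-scanning cytometry, 488 nm excitation.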
HTT cytoprotect: cytoprotection in Huntington HTT-Q103 PC12 cell model. hit rate 0.14% among 230,000. Potency, µM (titrated, usually from 56.4 µM), without a hit: cytoprotection (ATP increase), usual class: activators. PC12 HTT-Q103 induced, cytoprotection, ATP luminescence, 40 h; further: potency means the concentration at half of the fitted maximal effect; % of control where 0% means no effect; nearly all actives have a fitted effect of over 45% in size
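Rat PC12, Q103 Htt exon1-GFP fusion, ecdysone promoter; tebufenozide inducer 100 nM final; compound titration; qHTS, 1500 cells/well; ATPlite luminescent read.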
Numbers without * were called inactive; ? = inconclusive; . = no result given; [ ] = remark or other dose. The call rests on the fitted dose curve; in most records, active means well fitted curve in the direction sought with a large enough effect; inconclusive means small, poorly fitted or top-dose-only effect, or another doubt; inactive means no such curve, though single readings can be large; an effect the other way counts as inactive or inconclusive.

SMILES	GLA spleen mod	GLA inh pH 4.5	HttQ103 aggreg	HTT cytoprotect
CCN(CC)S(=O)(=O)c1ccc2[nH]cc(C(=O)NCCC3=CCCCC3)c(=O)c2c1	8.1%	-15.5	10µM*	-80.0%
CC(Cc1ccc(O)c(O)c1)C(C)Cc1ccc(O)c(O)c1 (configuration not stated)	-9.3%	-4.8	-13.7%	?
CCc1nnc(NC(=O)CSc2nc3c(cc2C#N)CCCC3)s1	-4.8%	-0.3	-13.8%	-18.6%
C/C(=N\NC(=O)CSCc1ccc([N+](=O)[O-])cc1)c1ccccc1O	3.8%	0.6	10µM*	.
N=c1n(Cc2ccc(Cl)cc2)c2ccccc2n1CC(O)COc1ccccc1 (configuration not stated)	1.0%	-9.5	14.1µM*	0.4%[10 µM]
C[C@H](Cc1nc2c(cnn2-c2ccccc2Cl)c(=O)[nH]1)C(F)(F)F	11.9%	.	.	.
COc1cccc(N(C(=O)CCl)C(C(=O)NCCc2ccccc2)c2cccs2)c1 (configuration not stated)	-3.4%	-3.4	22.4µM*	-63.2%[10 µM]
CC(=O)c1c(C)[nH]c(C(=O)COc2cc(C)cc(C)c2)c1C	?	-6.0	-16.6%	7.9%
COc1ccc(NC(=O)c2ccc3c(c2)NC(=O)CS3)cc1S(=O)(=O)Nc1ccc(Br)cc1	-1.0%	-8.3	17.8µM*	-132.5%
CC(C)OC(=O)Nc1ccc2nc(-c3cscn3)[nH]c2c1	.	.	-22.4%	-97.1%
O=C(c1ccccc1)c1c2c(cc3sc4ccccc4[n+]13)-c1cccc3cccc-2c13	-0.1%	-13.3	7.94µM*	.
N#C[C@@H](Cc1ccc(O)c(O)c1)C(=O)N1CCc2ccccc21	.	.	.	-20.9%[1.9 µM]
Cc1ccc(C(C(=O)NC2CCCCC2)N(Cc2ccccc2)C(=O)Cc2c[nH]c3ccccc23)o1 (configuration not stated)	-9.3%	-1.8	20µM*	17.5%[10 µM]
Nc1ncnc2c1nc(N1CCCCC1)n2[C@@H]1O[C@@H]2COP(=O)(O)O[C@H]2[C@H]1O	4.4%	.	.	.
Cc1ccc(NC(=O)C2=C(c3ccccc3)S(=O)(=O)CCS2(=O)=O)cc1	0.2%	-6.1	5.01µM*	-133.1%
COc1ccc(/C=N/NC(=O)C2C(=O)NCC2c2ccccc2)c(OC)c1 (configuration not stated)	-3.4%	-1.1	-9.6%	.
COc1cccc(N2CCN(c3c(C#N)c(C(F)(F)F)nn3C)CC2)c1	4.1%	-2.7	11.2µM*	26.2%
C=CC[n+]1c(-c2ccc(OC)cc2)csc1NNC(=O)Nc1ccccc1	6.0%	0.6	10µM*	28.4%
Oc1ccc(/C=N/Nc2nccnc2Cl)c(O)c1	-1.8%	2.1	-30.1%[9.22 µM]	-0.4%
COc1cc(NCCCCCCCN)c2ncccc2c1	4.7%	-0.1	1.78µM*	-90.6%[10 µM]
C1CCC(c2nn3c(-c4n[nH]c5c4CCC5)nnc3s2)CC1	0.7%	0.1	-13.6%	-23.4%
COc1cc2c(cc1OC)C(c1ccccc1)CN(C)CC2 (configuration not stated)	-1.4%	5.3	-1.7%	-379.5%
CCCCC(=O)N1C/C=C\C(c2ccc(OC)cc2)N(Cc2ccc(F)cc2)C(=O)C1C (configuration not stated)	1.8%	.	.	.
CCN(CC)c1ccc(Nc2nc(N3CCOCC3)c3ccccc3n2)cc1	0.2%	-6.2	7.94µM*	-4.0%
COc1cc(/C=N/NC(=O)c2cc(-c3cccn3C)n[nH]2)cc(OC)c1OC	-6.0%	0.5	?	?
SMILES	GLA spleen mod	GLA inh pH 4.5	HttQ103 aggreg	HTT cytoprotect
COC(=O)[C@@]1(Cc2ccccc2)C=C[C@@H](C)N1C(C)=O	5.5%	7.0	.	-32.6%
COC(=O)/C=C/S(=O)(=O)c1ccc(NC(C)=O)cc1	-0.2%	-6.0	10µM*	-140.8%
Cc1cc(C)n(C(=O)/C(C#N)=N/Nc2cc(Cl)cc(Cl)c2)n1	5.8%	-9.6	12.6µM*	-161.4%
O=[N+]([O-])c1ccccc1CN1CCN(Cc2c[nH]c3ccccc23)CC1	-1.2%	1.7	8.91µM*	-109.4%
C/C1=C2/[N-]C(C(CC(N)=O)[C@@]2(C)CCC(=O)NCC(C)OP(=O)([O-])O[C@H]2[C@@H](O)[C@@H](n3cnc4cc(C)c(C)cc43)O[C@@H]2CO)[C@]2(C)N=C(/C(C)=C3N=C(/C=C4N=C1C(CCC(N)=O)C\4(C)C)[C@@H](CCC(N)=O)[C@]\3(C)CC(N)=O)[C@@H](CCC(N)=O)[C@]2(C)CC(N)=O.CC(=O)O.[Co] (some centres not stated)	.	.	1.2%	3.2%
O=C(Nc1nnc(C2CC2)s1)C1COc2ccccc2O1 (configuration not stated)	3.4%	-15.1	-14.1%	-58.5%[10 µM]
O=C(O)CCc1ccc(NCc2cccc(Oc3ccccc3)c2)cc1	13.8%	.	.	.
COc1cccc(/C=N/Nc2nccnc2Cl)c1O	-5.1%	-7.8	1.26µM*	-86.1%[10 µM]
